Results from PubChem BioAssay (NCATS).
Inconclusive results are not listed. Calls of active or inactive are those of the source. Unless noted, calls come from the whole dose curve.

Legend:
[1] = qHTS for Inhibitors of the Functional Ribonucleoprotein Complex (vRNP) of Lassa (LASV) Arenavirus: LASV Primary Screen - GLuc reporter signal (AID 1347082; calls by dose curve; tested in HEK293 reporter line; note: nearly all actives have a fitted effect of over 60% in size)
[2] = qHTS for Inhibitors of the Functional Ribonucleoprotein Complex (vRNP) of Lassa (LASV) Arenavirus: Viability assay - alamar blue signal for LASV Primary Screen (AID 1347083; calls by dose curve; tested in HEK293 reporter line; note: nearly all actives have a fitted effect of over 80% in size)
[3] = qHTS for Inhibitors of the Functional Ribonucleoprotein Complex (vRNP) of Lymphocytic Choriomeningitis Arenaviruses (LCMV): Viability assay - alamar blue signal for LCMV Primary Screen (AID 1347085; calls by dose curve; tested in HEK293 reporter line; note: nearly all actives have a fitted effect of over 80% in size)
[4] = target: Nucleoprotein (Lymphocytic choriomeningitis virus (strain Armstrong)) (UniProt P09992); assay: qHTS for Inhibitors of the Functional Ribonucleoprotein Complex (vRNP) of Lymphocytic Choriomeningitis Arenaviruses (LCMV): LCMV Primary Screen - GLuc reporter signal (AID 1347086); note: nearly all actives have a fitted effect of over 70% in size
Sequence of Nucleoprotein (Lymphocytic choriomeningitis virus (strain Armstrong)) (P09992 whole entry, looked up): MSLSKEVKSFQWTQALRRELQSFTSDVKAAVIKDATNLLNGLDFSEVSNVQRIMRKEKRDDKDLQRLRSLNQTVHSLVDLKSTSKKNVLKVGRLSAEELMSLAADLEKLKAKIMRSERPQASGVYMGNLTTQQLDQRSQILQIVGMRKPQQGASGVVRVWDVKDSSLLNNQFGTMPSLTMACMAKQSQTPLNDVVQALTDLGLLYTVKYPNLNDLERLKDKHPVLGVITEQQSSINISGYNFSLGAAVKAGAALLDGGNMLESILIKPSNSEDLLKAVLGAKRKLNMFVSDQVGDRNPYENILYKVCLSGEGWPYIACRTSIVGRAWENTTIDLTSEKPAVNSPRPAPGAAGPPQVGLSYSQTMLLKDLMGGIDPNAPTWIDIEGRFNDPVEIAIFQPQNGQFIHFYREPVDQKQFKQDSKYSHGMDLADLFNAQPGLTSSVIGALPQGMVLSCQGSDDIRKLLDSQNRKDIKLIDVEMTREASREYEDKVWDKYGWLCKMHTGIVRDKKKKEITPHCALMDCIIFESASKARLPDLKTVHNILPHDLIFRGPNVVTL
% is set by controls: 0 for no effect and ±100 for the full control effect.
Note: series mostly up to about 57 µM.

NC1=NCC2c3ccccc3Cc3ccccc3N12 (stereo not given)
inactive: Potency [1] | Potency [2] | Potency [3] | Potency [4]

CC(C)NCC(O)c1ccc2ccccc2c1 (stereo not given)
inactive: Potency [1] | Potency [2] | Potency [3] | Potency [4]

COC(=O)[C@H]1[C@H]2C[C@@H]3c4[nH]c5cc(OC)ccc5c4CCN3C[C@H]2C[C@@H](OC(=O)COc2ccc(OC)cc2)[C@@H]1OC
inactive: Potency [1] | Potency [2] | Potency [3] | Potency [4]

CCNC(=O)NCCCOc1cccc(CN2CCCCC2)c1
inactive: Potency [1] | Potency [2] | Potency [3] | Potency [4]

O=C(CCCCC(=O)Nc1c(I)cc(I)c(C(=O)O)c1I)Nc1c(I)cc(I)c(C(=O)O)c1I
inactive: Potency [1] | Potency [2] | Potency [3] | Potency [4]

CCC(C(=O)OCCOCCN(CC)CC)c1ccccc1 (stereo not given)
inactive: Potency [1] | Potency [2] | Potency [3] | Potency [4]

CCOc1cc(N)c(Cl)cc1C(=O)NCC1CN(Cc2ccc(F)cc2)CCO1 (stereo not given)
inactive: Potency [1] | Potency [2] | Potency [3] | Potency [4]

CCCc1ncc(C[n+]2ccccc2C)c(N)n1
inactive: Potency [1] | Potency [2] | Potency [3] | Potency [4]

CCC(=O)O[C@]1(C(=O)COC)[C@@H](C)C[C@H]2[C@@H]3CCC4=CC(=O)C=C[C@]4(C)C3(F)[C@@H](O)C[C@@]21C (stereo not given in full)
inactive: Potency [1] | Potency [2] | Potency [3] | Potency [4]

Nc1c2c(nc3ccccc13)CCCC2O (stereo not given)
inactive: Potency [1] | Potency [2] | Potency [3] | Potency [4]

CC(Oc1c(Cl)cccc1Cl)C1=NCCN1 (stereo not given)
inactive: Potency [1] | Potency [2] | Potency [3] | Potency [4]

Cc1c(Cn2ccnc2)c2ccccc2n1CCC(=O)O
inactive: Potency [1] | Potency [2] | Potency [3] | Potency [4]

CCN(CC)CCNC(C(=O)OCCC(C)C)c1ccccc1 (stereo not given)
inactive: Potency [1] | Potency [2] | Potency [3] | Potency [4]

O=C1c2cccc(O)c2C(=O)c2c(O)cccc21
inactive: Potency [1] | Potency [2] | Potency [3] | Potency [4]

COC(=O)C1=C(C)NC(C)=C(C(=O)OCCN2CCN(C(c3ccccc3)c3ccccc3)CC2)C1c1cccc([N+](=O)[O-])c1 (stereo not given)
inactive: Potency [1] | Potency [2] | Potency [3] | Potency [4]

CC(C)(C)c1ccc(C(=O)CCCN2CCC(OC(c3ccccc3)c3ccccc3)CC2)cc1
inactive: Potency [1] | Potency [2] | Potency [3] | Potency [4]

CNC1CCCN(c2c(F)cc3c(=O)c(C(=O)O)cn(C4CC4)c3c2OC)C1 (stereo not given)
inactive: Potency [1] | Potency [2] | Potency [3] | Potency [4]

O=C(O)CCC(=O)c1ccc(-c2ccccc2)cc1
inactive: Potency [1] | Potency [2] | Potency [3] | Potency [4]

Clc1ccc(C(Cn2ccnc2)OCc2ccsc2Cl)c(Cl)c1 (stereo not given)
inactive: Potency [1] | Potency [2] | Potency [3] | Potency [4]

Oc1ccc(C(O)CNCCCCCCNCC(O)c2ccc(O)c(O)c2)cc1O (stereo not given)
inactive: Potency [1] | Potency [2] | Potency [3] | Potency [4]

Clc1ccc2c(c1)CCc1cccnc1C2=C1CCNCC1
inactive: Potency [1] | Potency [2] | Potency [3] | Potency [4]

COC(=O)c1cc(S(N)(=O)=O)ccc1OC
inactive: Potency [1] | Potency [2] | Potency [3] | Potency [4]

CCCCN1CCCC1C(=O)Nc1c(C)cc(C)cc1C (stereo not given)
inactive: Potency [1] | Potency [2] | Potency [3] | Potency [4]

O=C(O)Cn1c(C(=O)Nc2nc(-c3ccccc3Cl)cs2)cc2ccccc21
inactive: Potency [1] | Potency [2] | Potency [3] | Potency [4]

CCCCCC(=O)O[C@]1(C(C)=O)CC[C@H]2[C@@H]3CCC4=CC(=O)CC[C@]4(C)[C@H]3CC[C@@]21C
inactive: Potency [1] | Potency [2] | Potency [3] | Potency [4]

CSc1ccc2c(c1)C(N1CCN(C)CC1)Cc1ccccc1S2 (stereo not given)
inactive: Potency [1] | Potency [2] | Potency [3] | Potency [4]

CCCCC[C@H](O)C=C[C@H]1[C@H](O)CC(=O)[C@H]1CC=CCCCC(=O)O
inactive: Potency [1] | Potency [2] | Potency [3] | Potency [4]

O=C(Oc1cccc2cccnc12)c1ccccc1
inactive: Potency [1] | Potency [2] | Potency [3] | Potency [4]

CC(Cc1cccc(C(F)(F)F)c1)NCCOC(=O)c1ccccc1 (stereo not given)
inactive: Potency [1] | Potency [2] | Potency [3] | Potency [4]

CC1=C(CC(=O)O)c2cc(F)ccc2/C1=C\c1ccc(S(C)(=O)=O)cc1
inactive: Potency [1] | Potency [2] | Potency [3] | Potency [4]

COc1ccc(CN(CCN(C)C)c2ccccn2)cc1
inactive: Potency [1] | Potency [2] | Potency [3] | Potency [4]

CC(C)=CCC/C(C)=C/CC/C(C)=C/C(=O)OCC(=O)[C@@]1(O)CC[C@H]2[C@@H]3CCC4=CC(=O)C=C[C@]4(C)[C@H]3[C@@H](O)C[C@@]21C
inactive: Potency [1] | Potency [2] | Potency [3] | Potency [4]

C=CCOc1cc(Cl)ccc1C(=O)NCCN(CC)CC
inactive: Potency [1] | Potency [2] | Potency [3] | Potency [4]

CN(Cc1ccc(C(C)(C)C)cc1)Cc1cccc2ccccc12
inactive: Potency [1] | Potency [2] | Potency [3] | Potency [4]

CCN(CC)CCNC(=O)c1cc(Br)c(N)cc1OC
inactive: Potency [1] | Potency [2] | Potency [3] | Potency [4]

CC(=O)N1C[C@H](O)C[C@H]1C(=O)O
inactive: Potency [1] | Potency [2] | Potency [3] | Potency [4]

Oc1ccc(Cl)cc1Sc1cc(Cl)ccc1O
inactive: Potency [1] | Potency [2] | Potency [3] | Potency [4]

COc1ccccc1N1CCN(CC(O)COc2cccc3ccccc23)CC1 (stereo not given)
inactive: Potency [1] | Potency [2] | Potency [3] | Potency [4]

CCOC(=O)NNc1nncc2ccccc12
inactive: Potency [1] | Potency [2] | Potency [3] | Potency [4]

CC(N)C(=O)OC(C)(C)Cc1ccc(Cl)cc1 (stereo not given)
inactive: Potency [1] | Potency [2] | Potency [3] | Potency [4]

O=C(/C=C/c1ccc(O)c(O)c1)O[C@@H]1C[C@@](OC(=O)/C=C/c2ccc(O)c(O)c2)(C(=O)O)C[C@@H](O)[C@@H]1O
inactive: Potency [1] | Potency [2] | Potency [3] | Potency [4]

Cc1c(N)cccc1C(F)(F)F
inactive: Potency [1] | Potency [2] | Potency [3] | Potency [4]

CCCCOc1ccc(OCCCN2CCOCC2)cc1
inactive: Potency [1] | Potency [2] | Potency [3] | Potency [4]

CCN1CCN(c2cc(-c3ccc(F)cc3)c3c(n2)CCCCCC3)CC1
inactive: Potency [1] | Potency [2] | Potency [3] | Potency [4]

COc1ccccc1N1CCN(CCCNc2cc(=O)n(C)c(=O)n2C)CC1
inactive: Potency [1] | Potency [2] | Potency [3] | Potency [4]

N[C@@H](Cc1ccc(O)cc1)C(=O)O
inactive: activity change, negative = inhibition [1] 4.89% [at 11.5 µM] | activity change, negative = reduced viability [2] 15.7% [at 11.5 µM] | activity change, negative = lower viability [3] 1.19% [at 11.5 µM] | activity change, negative = inhibition [4] 16.2% [at 11.5 µM]

CC(=O)OCC(=O)Nc1cc(C#N)cc(NC(=O)COC(C)=O)c1Cl
inactive: Potency [1] | Potency [2] | Potency [3] | Potency [4]

C[C@H](N)C(=O)N[C@@H](C)C(=O)NC1[C@H]2CN(c3nc4c(cc3F)c(=O)c(C(=O)O)cn4-c3ccc(F)cc3F)C[C@@H]12 (stereo not given in full)
inactive: Potency [1] | Potency [2] | Potency [3] | Potency [4]

NS(=O)(=O)c1cc2c(cc1Cl)CN(C1CCCCC1)C2=O
inactive: Potency [1] | Potency [2] | Potency [3] | Potency [4]

C/C=C(/C(=C/C)c1ccc(O)cc1)c1ccc(O)cc1
inactive: Potency [1] | Potency [2] | Potency [3] | Potency [4]

Cc1ccc2c(c1)c1c3n2CCNC3CCC1 (stereo not given)
inactive: Potency [1] | Potency [2] | Potency [3] | Potency [4]

Nc1c2c(nc3c1CCC3)CCCC2
inactive: Potency [1] | Potency [2] | Potency [3] | Potency [4]

Cc1cc(=O)oc2cc(O)ccc12
inactive: Potency [1] | Potency [2] | Potency [3] | Potency [4]

CCn1cc(C(=O)O)c(=O)c2cc(F)c(N3CCNCC3)nc21
inactive: Potency [1] | Potency [2] | Potency [3] | Potency [4]

O=S1(=O)OC(c2ccc(O)cc2)(c2ccc(O)cc2)c2ccccc21
inactive: Potency [1] | Potency [2] | Potency [3] | Potency [4]

Cc1nc2sccn2c(=O)c1CCN1CCC(=C(c2ccc(F)cc2)c2ccc(F)cc2)CC1
inactive: Potency [1] | Potency [2] | Potency [3] | Potency [4]

CC(COc1ccccc1)NC(C)C(O)c1ccc(O)cc1 (stereo not given)
inactive: Potency [1] | Potency [2] | Potency [3] | Potency [4]

CCN[C@@H]1C[C@H](N)[C@@H](OC2OC(CN)=CCC2N)[C@H](O)[C@H]1O[C@H]1OC[C@](C)(O)[C@H](NC)[C@H]1O (stereo not given in full)
inactive: activity change, negative = inhibition [1] -2.08% [at 0.757 µM] | activity change, negative = reduced viability [2] -5.5% [at 0.757 µM] | activity change, negative = lower viability [3] 0.253% [at 0.757 µM] | activity change, negative = inhibition [4] 10% [at 0.757 µM]

O=C(CCCN1CCN(c2ccccn2)CC1)c1ccc(F)cc1
inactive: Potency [1] | Potency [2] | Potency [3] | Potency [4]

C[C@@H]1CCN(C(=O)[C@H](CCCN=C(N)N)NS(=O)(=O)c2cccc3c2NC[C@H](C)C3)[C@@H](C(=O)O)C1
inactive: Potency [1] | Potency [2] | Potency [3] | Potency [4]
